In PubChem BioAssay (NCATS):
Inconclusive results are not listed. Where a call stands in place of a potency, no number is given. Activity calls are given as the source filed them. Calls come from the whole dose curve; as a rule, active = well fitted cell-killing curve with a large enough effect; inconclusive = small, poorly fitted or top-dose-only effect; inactive = no such curve, though single readings can be large or run the other way.

Experiment: qHTS of pediatric cancer cell lines to identify multiple opportunities for drug repurposing: Primary screen for Rh30 cells (AID 1347107); note: nearly all actives have a fitted effect of over 75% in size
Settings: Rh30 rhabdomyosarcoma viability, CellTiter-Glo luminescence, 48 h; series mostly up to 46 µM
Outline: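 Cells (500-1,000/well) rested 5 h, then received compounds for 48 h; metabolically active cells were measured by CellTiter-Glo luminescence. Final concentrations spanned up to 46 µM (MIPE, 11-point) or 0.59 nM-46 µM (NPC, 8-point) in primary screens, 11-point in follow-ups.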
In the case of `Nc1nc2ncc(CNc3ccc(C(=O)N[C@@H](CCC(=O)O)C(=O)O)cc3)nc2c(=O)[nH]1`, the Potency is reported as “inactive”. In the case of `CC(C)NC[C@@H](O)COc1cccc2ccccc12`, the Potency is reported as “inactive”. In the case of `CN1C(CCl)Nc2cc(Cl)c(S(N)(=O)=O)cc2S1(=O)=O` (stereo unspecified), the Potency is reported as “inactive”. In the case of `Cc1ccnc(NS(=O)(=O)c2ccc(N)cc2)n1`, the Potency is reported as “inactive”. With `COc1cccc2c1C(=O)c1c(O)c3c(c(O)c1C2=O)C[C@@](O)(C(C)=O)C[C@@H]3O[C@H]1C[C@H](N)[C@H](O)[C@H](C)O1` the Potency was “inactive”. With `C[C@]12CCC(=O)C=C1[C@@H]1C[C@@H]1[C@H]1[C@@H]3[C@@H]4C[C@@H]4[C@@]4(CCC(=O)O4)[C@@]3(C)CC[C@@H]12` the Potency was “inactive”. In the case of `CCOC(=O)OC(C)OC1=C(C(=O)Nc2ccccn2)N(C)S(=O)(=O)c2ccccc21` (stereo unspecified), the Potency is reported as “inactive”. For `C[C@H]1[C@H](NC(=O)/C(=N/OC(C)(C)C(=O)O)c2csc(N)n2)C(=O)N1S(=O)(=O)O` (stereo in doubt), the Potency was “inactive”. With `N[C@@H](CCC(=O)N[C@@H](CS)C(=O)NCC(=O)O)C(=O)O` the Potency was “inactive”. With `C[C@]12CC[C@H]3[C@@H](CCC4=CC(=O)CC[C@@]43C)[C@@H]1CC[C@@H]2C(=O)CO` the Potency was “inactive”. For `CC(O)C(=O)O` (stereo unspecified), the Potency was “inactive”. For `Cc1ccc(C(=O)C(C)CN2CCCCC2)cc1` (stereo unspecified), the Potency was “inactive”. For `O=C(O)CNC(=O)c1ccccc1`, the Potency was “inactive”. For `Cc1cc2c(cc1CC(=O)c1sccc1S(=O)(=O)Nc1onc(C)c1Cl)OCO2`, the Potency was “inactive”. For `CCCCCC=CCC=CCCCCCCCC(=O)OCC`, the Potency was “inactive”. For `CC(C)N=C(N)/N=C(\N)Nc1ccc(Cl)cc1`, the Potency was “inactive”. With `CC(O)(P(=O)(O)O)P(=O)(O)O` the Potency was “inactive”. With `CC1(C)O[C@@H]2C[C@H]3[C@@H]4C[C@H](F)C5=CC(=O)C=C[C@]5(C)[C@H]4[C@@H](O)C[C@]3(C)[C@]2(C(=O)CO)O1` the Potency was “inactive”. With `CC(C)(CO)[C@@H](O)C(=O)NCCCO` the Potency was “inactive”. In the case of `Cc1c(C)n(CCN(C)C)c2ccc(C(=O)OCCN(C)C)cc12`, the Potency is reported as “inactive”. In the case of `CC1=C(C(=O)O)N2C(=O)[C@@H](NC(=O)[C@H](N)c3ccc(O)cc3)[C@H]2SC1`, the Potency is reported as “inactive”. With `CCN(CCCCOC(=O)c1ccc(OC)c(OC)c1)C(C)Cc1ccc(OC)cc1` (stereo unspecified) the Potency was “inactive”. For `CCCOC(C(=O)OC1CCN(C)CC1)(c1ccccc1)c1ccccc1`, the Potency was “inactive”. For `NC(CS)C(=O)O` (stereo unspecified), the Potency was “inactive”. For `CN(C(=O)CN(CCO)CC(=O)N(C)C(C)(C)Cc1ccccc1)C(C)(C)Cc1ccccc1`, the Potency was “inactive”. With `NC[C@H]1O[C@H](O[C@H]2[C@H](O)[C@@H](O[C@H]3O[C@H](CO)[C@@H](O)[C@H](N)[C@H]3O)[C@H](N)C[C@@H]2N)[C@H](N)[C@@H](O)[C@@H]1O` the Potency was “inactive”. For `CCOC(=O)/C=C(C)/C=C/C=C(C)/C=C/c1c(C)cc(OC)c(C)c1C`, the Potency was “inactive”. With `CCCCc1nc(Cl)c(CO)n1Cc1ccc(-c2ccccc2-c2nn[nH]n2)cc1` the Potency was “inactive”. For `CN(C)CC/C=C1/c2ccccc2COc2ccc(CC(=O)O)cc21`, the Potency was “inactive”. In the case of `COc1cc(N)c(Cl)cc1C(=O)NC1CCN(CCCOc2ccc(F)cc2)CC1OC` (stereo unspecified), the Potency is reported as “inactive”. In the case of `C[C@@H](CN(C)C)CN1c2ccccc2Sc2ccccc21`, the Potency is reported as “inactive”. In the case of `O=C1OC2(c3ccc(O)cc3Oc3cc(O)ccc32)c2ccccc21`, the Potency is reported as “inactive”. In the case of `CN1CCC[C@@H]1c1cccnc1`, the Potency is reported as “inactive”. For `O=C(COc1ccc(Cl)cc1)N1CCN(Cc2ccc3c(c2)OCO3)CC1`, the Potency was “inactive”. For `CCCC(=O)Nc1ccc(OCC(O)CNC(C)C)c(C(C)=O)c1` (stereo unspecified), the Potency was “inactive”. With `CN=C(NC#N)NCCSCc1csc(N=C(N)N)n1` the Potency was “inactive”. In the case of `NC(=O)c1cc[n+](CC2=C(C(=O)[O-])N3C(=O)[C@@H](NC(=O)Cc4cccs4)[C@H]3SC2)cc1`, the Potency is reported as “inactive”. In the case of `Cc1cc(O)c(C(C)C)cc1Cl`, the Potency is reported as “inactive”.

Experiment: qHTS of pediatric cancer cell lines to identify multiple opportunities for drug repurposing: Primary screen for Rh41 cells (AID 1347108); note: nearly all actives have a fitted effect of over 70% in size; note: potency is the fitted concentration of half-maximal effect
Settings: Rh41 rhabdomyosarcoma viability, CellTiter-Glo luminescence, 48 h; series mostly up to 46 µM
Outline: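 Cells seeded at 500-1,000 cells/well in growth media, rested 5 hours at 37 degrees C, 5% CO2, then dosed; MIPE compounds at 11-point (from 0.78 nM) and NPC at 8-point (from 0.59 nM) final concentrations. Viability by CellTiter-Glo luminescence after 48 hours.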
For `Nc1nc2ncc(CNc3ccc(C(=O)N[C@@H](CCC(=O)O)C(=O)O)cc3)nc2c(=O)[nH]1`, the Potency was “inactive”. In the case of `CC(C)NC[C@@H](O)COc1cccc2ccccc12`, the Potency is reported as “inactive”. With `CN1C(CCl)Nc2cc(Cl)c(S(N)(=O)=O)cc2S1(=O)=O` (stereo unspecified) the Potency was “inactive”. With `Cc1ccnc(NS(=O)(=O)c2ccc(N)cc2)n1` the Potency was “inactive”. In the case of `COc1cccc2c1C(=O)c1c(O)c3c(c(O)c1C2=O)C[C@@](O)(C(C)=O)C[C@@H]3O[C@H]1C[C@H](N)[C@H](O)[C@H](C)O1`, the Potency is reported as 0.75 µM (active). In the case of `C[C@]12CCC(=O)C=C1[C@@H]1C[C@@H]1[C@H]1[C@@H]3[C@@H]4C[C@@H]4[C@@]4(CCC(=O)O4)[C@@]3(C)CC[C@@H]12`, the Potency is reported as “inactive”. With `CCOC(=O)OC(C)OC1=C(C(=O)Nc2ccccn2)N(C)S(=O)(=O)c2ccccc21` (stereo unspecified) the Potency was “inactive”. With `C[C@H]1[C@H](NC(=O)/C(=N/OC(C)(C)C(=O)O)c2csc(N)n2)C(=O)N1S(=O)(=O)O` (stereo in doubt) the Potency was “inactive”. With `N[C@@H](CCC(=O)N[C@@H](CS)C(=O)NCC(=O)O)C(=O)O` the Potency was “inactive”. For `C[C@]12CC[C@H]3[C@@H](CCC4=CC(=O)CC[C@@]43C)[C@@H]1CC[C@@H]2C(=O)CO`, the Potency was “inactive”. For `CC(O)C(=O)O` (stereo unspecified), the Potency was “inactive”. With `Cc1ccc(C(=O)C(C)CN2CCCCC2)cc1` (stereo unspecified) the Potency was “inactive”. In the case of `O=C(O)CNC(=O)c1ccccc1`, the Potency is reported as “inactive”. For `Cc1cc2c(cc1CC(=O)c1sccc1S(=O)(=O)Nc1onc(C)c1Cl)OCO2`, the Potency was “inactive”. In the case of `CCCCCC=CCC=CCCCCCCCC(=O)OCC`, the Potency is reported as “inactive”. With `CC(C)N=C(N)/N=C(\N)Nc1ccc(Cl)cc1` the Potency was “inactive”. In the case of `CC(O)(P(=O)(O)O)P(=O)(O)O`, the Potency is reported as “inactive”. With `CC1(C)O[C@@H]2C[C@H]3[C@@H]4C[C@H](F)C5=CC(=O)C=C[C@]5(C)[C@H]4[C@@H](O)C[C@]3(C)[C@]2(C(=O)CO)O1` the Potency was “inactive”. With `CC(C)(CO)[C@@H](O)C(=O)NCCCO` the Potency was “inactive”. With `Cc1c(C)n(CCN(C)C)c2ccc(C(=O)OCCN(C)C)cc12` the Potency was “inactive”. In the case of `CC1=C(C(=O)O)N2C(=O)[C@@H](NC(=O)[C@H](N)c3ccc(O)cc3)[C@H]2SC1`, the Potency is reported as “inactive”. With `CCN(CCCCOC(=O)c1ccc(OC)c(OC)c1)C(C)Cc1ccc(OC)cc1` (stereo unspecified) the Potency was “inactive”. For `CCCOC(C(=O)OC1CCN(C)CC1)(c1ccccc1)c1ccccc1`, the Potency was “inactive”. For `NC(CS)C(=O)O` (stereo unspecified), the Potency was “inactive”. With `CN(C(=O)CN(CCO)CC(=O)N(C)C(C)(C)Cc1ccccc1)C(C)(C)Cc1ccccc1` the Potency was “inactive”. With `NC[C@H]1O[C@H](O[C@H]2[C@H](O)[C@@H](O[C@H]3O[C@H](CO)[C@@H](O)[C@H](N)[C@H]3O)[C@H](N)C[C@@H]2N)[C@H](N)[C@@H](O)[C@@H]1O` the Potency was “inactive”. With `CCOC(=O)/C=C(C)/C=C/C=C(C)/C=C/c1c(C)cc(OC)c(C)c1C` the Potency was “inactive”. With `CCCCc1nc(Cl)c(CO)n1Cc1ccc(-c2ccccc2-c2nn[nH]n2)cc1` the Potency was “inactive”. With `CN(C)CC/C=C1/c2ccccc2COc2ccc(CC(=O)O)cc21` the Potency was “inactive”. In the case of `COc1cc(N)c(Cl)cc1C(=O)NC1CCN(CCCOc2ccc(F)cc2)CC1OC` (stereo unspecified), the Potency is reported as “inactive”. In the case of `C[C@@H](CN(C)C)CN1c2ccccc2Sc2ccccc21`, the Potency is reported as “inactive”. For `O=C1OC2(c3ccc(O)cc3Oc3cc(O)ccc32)c2ccccc21`, the Potency was “inactive”. In the case of `CN1CCC[C@@H]1c1cccnc1`, the Potency is reported as “inactive”. In the case of `O=C(COc1ccc(Cl)cc1)N1CCN(Cc2ccc3c(c2)OCO3)CC1`, the Potency is reported as “inactive”. In the case of `CCCC(=O)Nc1ccc(OCC(O)CNC(C)C)c(C(C)=O)c1` (stereo unspecified), the Potency is reported as “inactive”. With `CN=C(NC#N)NCCSCc1csc(N=C(N)N)n1` the Potency was “inactive”. In the case of `NC(=O)c1cc[n+](CC2=C(C(=O)[O-])N3C(=O)[C@@H](NC(=O)Cc4cccs4)[C@H]3SC2)cc1`, the Potency is reported as “inactive”. For `Cc1cc(O)c(C(C)C)cc1Cl`, the Potency was “inactive”.
